FMDV antiviral: High Throughput Screening for Foot and Mouth Disease Virus Antivirals; AID 1159524, 2015; 410,000 tested, 1.2% active; Potency, µM (titrated, usually from 57.9 µM), for the others: at the highest dose activity change, negative = inhibition, most hits filed as inhibitors; FMDV antiviral cell-based qHTS; calls by dose curve; tested in HEK293T cells; also: read-out not given here; potency is read from the fitted curve at half-maximal effect; nearly all actives have a fitted effect of over 45% in size
HCV inh: qHTS Assay for Inhibitors of Hepatitis C Virus (HCV); Huh7.5.1 HCVcc-Cre infection, luciferase reporter, 44 h; Potency, µM (highest dose often 41.8 µM), for the others: top-dose activity change, negative = inhibition, most hits filed as inhibitors; 340,000 tested, 3.4% active; AID 651820, 2012; also: potency is read from the fitted curve at half-maximal effect
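Seed cells (1,000/well) for 4 h; treat with compound and infect with HCVcc-Cre, moi about 0.5. Incubate 44 h, then detect luciferase activity.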
HCMV inh: qHTS Assay for inhibitors of the human cytomegalovirus (HCMV) | HFF cells, HCMV-luciferase reporter, 72 h; stronger effect = lower value | activity change, negative = inhibition, % at 57.5 µM | 410,000 tested, 4.5% active | AID 1259415, 2018; in the data active = activity change below about -60%; inconclusive = no clear call, values can overlap the other calls; inactive = above about -39%
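Steps: HFFs plated, 16 h 37C; compounds added; HCMV-luciferase added to MOI 1 PFU/cell; 72 h 37C; OneGlo reagent, 5 min room temperature; luminescence read, normalized to controls.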
Giardia FBPA inh: qHTS Assay for Inhibitors of Fructose-1,6-bisphosphate Aldolase from Giardia Lamblia; purified Giardia FBPA; A8B2U2; Potency, µM (highest dose often 59.6 µM), for the others: at the top dose activity, negative = inhibition, hits mostly inhibitors; 290,000 tested, 0.71% active; also: potency is read from the fitted curve at half-maximal effect; nearly all actives have a fitted effect of over 55% in size
Target sequence (A8B2U2 whole entry, looked up): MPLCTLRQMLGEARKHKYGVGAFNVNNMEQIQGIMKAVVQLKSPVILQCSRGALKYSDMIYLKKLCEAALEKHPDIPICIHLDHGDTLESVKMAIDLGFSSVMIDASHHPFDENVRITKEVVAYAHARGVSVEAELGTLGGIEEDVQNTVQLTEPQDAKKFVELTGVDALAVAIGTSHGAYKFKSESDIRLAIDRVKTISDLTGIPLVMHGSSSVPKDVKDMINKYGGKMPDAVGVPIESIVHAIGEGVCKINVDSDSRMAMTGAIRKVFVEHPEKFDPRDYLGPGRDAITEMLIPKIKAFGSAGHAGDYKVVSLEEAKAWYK
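40 nM FBPA preincubated 10 min at RT with compound (up to 57.5 uM final), then substrate plus GAPDH/TPI/NAD/arsenate coupling and diaphorase/resazurin added. Fluorescence read after 20 min at RT, 525/598 nm.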
Lassa entry inh: qHTS for Inhibitors of binding or entry into cells for Lassa Virus | Potency, µM (highest dose often 37.9 µM), for inactives: at the highest dose activity change, negative = inhibition, actives largely listed as inhibitors | 300,000 tested, 1.2% active | Lassa virus pseudotype entry inhibition, cell reporter; calls by dose curve; tested in HEK293 cells; also: potency is read from the fitted curve at half-maximal effect; nearly all actives have a fitted effect of over 50% in size
Marburg entry inh: qHTS for inhibitors of binding or entry into cells for Marburg Virus | Marburg virus pseudotyped entry inhibition, cell reporter | Potency, µM (titrated, usually from 37.8 µM), for the others: at the highest dose activity change, negative = inhibition, hits mostly inhibitors | 300,000 tested, 1.8% active; calls by dose curve; tested in HEK293 cells; also: potency is read from the fitted curve at half-maximal effect
* hit, by the source's call; [ ] = another dose, or the depositor's remark. Most compounds without a hit are left out; they make up all but 8.3% or so of the library. Unless noted, calls follow the shape of the dose curve; as a rule, active = well fitted curve in the direction sought with a large enough effect; inconclusive = small, poorly fitted or top-dose-only effect, or another doubt; inactive = no such curve, though single readings can be large; an effect the other way counts as inactive or inconclusive. % is scaled to controls: 0 for no effect and ±100 for the full control effect.

What do the screens show for `Cc1ccc2c(Cl)cc(Cl)c(OCC(=O)Nc3cccc(S(=O)(=O)N(C)C)c3)c2n1`?
FMDV antiviral: inconclusive; HCV inh: inconclusive; HCMV inh: 28; Giardia FBPA inh: 0%; Lassa entry inh: -11%; Marburg entry inh: 0%

How did C=CCNC(=O)C1CC1(c1cccc(C)c1)c1cccc(C)c1 (centres undefined) do in these assays?
FMDV antiviral: 3%; HCV inh: 22%; HCMV inh: 0; Lassa entry inh: 4%; Marburg entry inh: -25%[46.1 µM]

How did N=C1S/C(=C\c2cccc3ccccc23)C(=O)N1c1ccc(F)cc1 do in these assays?
FMDV antiviral: -21%; HCV inh: inconclusive; HCMV inh: -71*; Giardia FBPA inh: 3%; Lassa entry inh: 8.9µM*; Marburg entry inh: inconclusive

How did Cc1cccn2c(=O)c(C=NCCO)c(NCc3ccco3)nc12 do in these assays?
FMDV antiviral: -3%; HCV inh: 1%; HCMV inh: -25; Giardia FBPA inh: 0%; Lassa entry inh: -12%; Marburg entry inh: -27%

What do the screens show for `COc1cc(NCCCC(C)N)c2ncccc2c1` (centres undefined)?
FMDV antiviral: -18%; HCV inh: inconclusive; HCMV inh: -107*; Giardia FBPA inh: inconclusive; Lassa entry inh: inconclusive; Marburg entry inh: 3.5µM*

What do the screens show for `O=C(Nc1ccc(Cl)c(-c2nc3ccccc3o2)c1)c1cccc2c(Cl)cccc12`?
FMDV antiviral: -17%; HCMV inh: 19; Lassa entry inh: -28%[46.1 µM]; Marburg entry inh: 3%[46.1 µM]

Results for COc1ccccc1NC(=O)CCn1nc(-c2ccccc2)c2ccccc2c1=O ?
FMDV antiviral: -8%; HCMV inh: -39; Lassa entry inh: -1%[46.1 µM]; Marburg entry inh: inconclusive

Results for CCCN1CCC(N2CCCC(C(=O)O)C2)CC1 (centres undefined) ?
FMDV antiviral: -30%; HCV inh: 4%; HCMV inh: -60*; Giardia FBPA inh: 0%; Lassa entry inh: -18%; Marburg entry inh: 7%[14.2 µM]

Results for O=C(CCl)Nc1cccn2ncnc12 ?
FMDV antiviral: -9%; HCV inh: inconclusive; HCMV inh: -60*; Giardia FBPA inh: 4%; Lassa entry inh: inconclusive; Marburg entry inh: inconclusive

How did O=C(OCc1cccnc1)C1=Cc2ccccc2OC1 do in these assays?
FMDV antiviral: 25%; HCV inh: 3%; HCMV inh: -103*; Giardia FBPA inh: 3%; Lassa entry inh: 1%; Marburg entry inh: -24%[46.1 µM]

What do the screens show for `Cc1ccc(-c2c3c(=O)n(C)c(=O)n(C)c3c3c(C(F)(F)F)nc4ccccc4n23)cc1`?
FMDV antiviral: -4%; HCMV inh: 19; Lassa entry inh: -5%[46.1 µM]; Marburg entry inh: 9%[46.1 µM]

What do the screens show for `O=C1/C(=C\c2cc(Cl)c(O)c(Cl)c2)SC(=S)N1Cc1ccccc1`?
FMDV antiviral: inconclusive; HCV inh: inconclusive; HCMV inh: -99*; Giardia FBPA inh: -9%; Lassa entry inh: 4µM*; Marburg entry inh: 6.3µM*

Results for C/C=N\NC(=O)COc1cc(C)ccc1C ?
FMDV antiviral: -6%; HCV inh: 15%; HCMV inh: -60*; Giardia FBPA inh: 3%; Lassa entry inh: 24%; Marburg entry inh: -7%[46.1 µM]

What do the screens show for `Cc1cc(C)n(CCNC(=O)c2cc(COc3ccc4ncccc4c3)on2)n1`?
FMDV antiviral: 13µM*; HCV inh: inconclusive; HCMV inh: 0; Giardia FBPA inh: -3%

How did CCOC(=O)CSc1nc2ccc(NC(=O)COc3ccc(F)cc3)cc2s1 do in these assays?
FMDV antiviral: -13%; HCMV inh: 18; Lassa entry inh: 23%[46.1 µM]; Marburg entry inh: 8%[46.1 µM]

What do the screens show for `Cc1cc([N+](=O)[O-])ccc1NCc1ccc2ccccc2c1`?
HCV inh: 11µM*; HCMV inh: -27; Giardia FBPA inh: -2%; Lassa entry inh: 9%; Marburg entry inh: -25%

What do the screens show for `COc1cc(Nc2nccc3[nH]c(-c4cccc(C(C)C)c4)nc23)cc(OC)c1OC`?
HCMV inh: -14

How did Cc1ccc(CNc2ncnc(N)c2[N+](=O)[O-])cc1 do in these assays?
FMDV antiviral: 2%; HCV inh: 1%; HCMV inh: -61*; Giardia FBPA inh: 2%; Marburg entry inh: 17%[46.1 µM]

How did N#C/C(=C/c1ccc(Sc2nc3ccccc3[nH]2)o1)c1cccc(Br)c1 do in these assays?
FMDV antiviral: inconclusive; HCV inh: 8.9µM*; HCMV inh: -85*; Giardia FBPA inh: -10%; Lassa entry inh: -26%; Marburg entry inh: inconclusive

What do the screens show for `COc1cc(C[C@H]2C(=O)OC[C@@H]2Cc2ccc(OC)c(OC)c2)ccc1O`?
FMDV antiviral: inconclusive; Giardia FBPA inh: 11%

How did CCOc1ccc(CCNC(=O)C2CCN(C(=O)N3CC(CC)Oc4ccc(C)cc43)CC2)cc1 (centres undefined) do in these assays?
FMDV antiviral: 28µM*; HCMV inh: -21; Lassa entry inh: -17%[46.1 µM]

Results for O=C(CN1CCN(c2ccccc2)CC1)Nc1ccccc1Sc1ccccc1 ?
FMDV antiviral: -1%; HCV inh: inconclusive; HCMV inh: -29; Giardia FBPA inh: 1%; Lassa entry inh: inconclusive; Marburg entry inh: 4.5µM*

How did Cc1ccc(NC(=O)CN2C(=O)CCc3cc(S(=O)(=O)N4CCOCC4)ccc32)c(C)c1 do in these assays?
FMDV antiviral: -15%; HCMV inh: 18; Lassa entry inh: 4%[46.1 µM]

What do the screens show for `O=C(Nc1nc(-c2ccc(F)c(F)c2)cs1)C1=COCCO1`?
FMDV antiviral: 6%; HCV inh: -28%; HCMV inh: -24

Results for CCC1=C2CC[C@H]3C(=O)N(c4ccccc4)C(=O)[C@H]3[C@H]2[C@@]2(Cc3ccccc3)C(=NCCOC)OC(=O)N2C1=O ?
Giardia FBPA inh: -2%

What do the screens show for `O=C(Nc1nnc(-c2ccc(Cl)cc2)o1)c1ccc(N2C(=O)CCC2=O)cc1`?
FMDV antiviral: -21%; HCV inh: -7%; HCMV inh: -24; Giardia FBPA inh: 23%; Lassa entry inh: -6%; Marburg entry inh: inconclusive

What do the screens show for `CC(C)(C)N1C(=O)c2ccccc2NC(=O)N1Cc1ccc(Br)cc1`?
FMDV antiviral: -6%; HCV inh: -1%; HCMV inh: -65*; Giardia FBPA inh: -3%; Lassa entry inh: -8%; Marburg entry inh: inconclusive

Results for O=C(/C=C/c1ccc(F)cc1)c1ccccc1Br ?
FMDV antiviral: 22µM*; HCV inh: inconclusive; HCMV inh: -82*; Giardia FBPA inh: 3%; Lassa entry inh: inconclusive; Marburg entry inh: -28%

What do the screens show for `O=C(c1ccccc1)c1ccc(CN2C(=O)c3ccccc3C2=O)o1`?
HCV inh: 1%; HCMV inh: 6; Giardia FBPA inh: 2%; Lassa entry inh: 2%; Marburg entry inh: 12%

How did COC(=O)[C@H]1[C@H](CCc2ccccc2)NC(=O)N(Cc2ccccc2)[C@H]1C do in these assays?
Lassa entry inh: inconclusive; Marburg entry inh: -15%[14.2 µM]

How did O=c1c2oc3ccccc3c2n(Cc2ccccc2F)c(=O)n1Cc1ccccc1 do in these assays?
FMDV antiviral: -13%; HCMV inh: -12; Lassa entry inh: 29%[46.1 µM]

Source: PubChem
